Compounds with a hit are over-represented: about 10% of the library has one in this group of screens.
Six1-Eya2 inh: inhibitors of human Six1/Eya2 interaction | Q15475+O00167 | AlphaScreen GST-Six1/His-Eya2 binding, biochemical; stronger effect = lower value | activity change, % (concentration not given with the values) | hit rate 0.56% among 360,000; in the data active = activity change below about -65%; inconclusive = mostly about -30% to -63%
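Compounds are tested against tagged Six1 and Eya2 proteins bridged by glutathione donor and nickel acceptor beads; after a one-hour incubation at 37 °C without light, AlphaScreen emission is recorded.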
JMJD2A Tudor inh: inhibitors of human JMJD2A Tudor domain; Potency, µM (top dose mostly 114 µM), actives largely listed as inhibitors; hit rate 4.4% among 390,000; AlphaScreen JMJD2A-Tudor / H3K4me3 peptide binding; also: nearly all actives have a fitted effect of over 50% in size
HP1b chromo inh: HP1-beta chromodomain-methylated histone interaction inhibition; P83916; AlphaScreen HP1-beta / biotin-H3K9me3 peptide binding; Potency, µM (titrated, usually from 114 µM), actives largely listed as inhibitors; hit rate 0.56% among 390,000; AID 540317; also: nearly all actives have a fitted effect of over 70% in size
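Compound inhibition of the preformed complex between 50 nM HP1-beta and 50 nM biotinylated H3K9me3 peptide was read by AlphaScreen. Buffer was PBS pH 7.4 with 0.01% Tween-20. Incubations ran 30 min at room temperature, with 10 ug/mL donor/acceptor beads.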
CtBP-E1A inh: inhibitors of CtBP/E1A interaction. AID 651724. activity change, % (test concentration not listed). AlphaScreen GST-E1A/His-CtBP binding, 1536-well; stronger effect = lower value. hit rate 0.49% among 340,000; in the data active = activity change below about -65%; inconclusive = mostly about -30% to -63%
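GST-E1A and His-tagged CtBP (125 nM each as 5X stock) were preincubated with pin-transferred compound for 2 h at 37 °C in the dark, then glutathione donor and nickel acceptor beads were added for 1 h before AlphaScreen reading.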
G9a block: G9a (human) methyltransferase inhibition; Q96KQ7; G9a H3K9 monomethylation, AlphaScreen, 2 h; Potency, µM (highest dose often 102 µM), usual class: inhibitors; hit rate 8.8% among 350,000; AID 504332; also: nearly all actives have a fitted effect of over 75% in size
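G9a (20 nM) was preincubated 15 min with compound, then reacted 2 h at room temperature with 500 nM biotin-H3K9 peptide and 20 µM SAM. Monomethyl-H3K9 detected by AlphaScreen using anti-H3K9me1 antibody.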
BAZ2B block: inhibitors of human BAZ2B bromodomain | Q9UIF8 | AlphaScreen BAZ2B-H3K14Ac peptide displacement | Potency, µM (top dose mostly 114 µM), most hits filed as inhibitors | hit rate 4.4% among 360,000 | AID 504333; also: nearly all actives have a fitted effect of over 60% in size
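Compounds, titrated to a top concentration of 110 uM, were incubated 30 min at room temperature with preformed BAZ2B/acetyl-K14 H3 peptide complex (50 nM each). Proximity signal was measured by AlphaScreen after 20 min with beads.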
Hits are given with their value; 0 = inactive; ? = inconclusive; - = no result shown; [ ] = remark or other dose. Unless noted, calls follow the shape of the dose curve; as a rule, active = well fitted inhibition curve with a large enough effect; inconclusive = small, poorly fitted or top-dose-only effect; inactive = no such curve, though single readings can be large or run the other way.

SMILES | Six1-Eya2 inh | JMJD2A Tudor inh | HP1b chromo inh | CtBP-E1A inh | G9a block | BAZ2B block
Cc1nccn1CC(=O)N/N=C/c1c[nH]c2ccccc12 | 0 | 0 | 0 | 0 | 0 | 0
COCCn1c(-c2ccc(OC)cc2)nc2oc3cc(OC)ccc3c(=O)c2c1=O | 0 | 0 | 0 | 0 | 0[12.7 µM] | 0
CC(=O)OCCNc1cc(SCc2ccco2)c2nonc2c1[N+](=O)[O-] | 0 | 50.1µM | 0 | 0 | 44.7µM | ?
O=C(NNC(=O)c1ccc(NC(=O)c2ccccc2)cc1)c1ccc(F)cc1 | 0 | 0 | 0 | 0 | ? | 0
Cc1ccc(S(=O)(=O)N2CCCC2C(=O)OCc2ccco2)cc1 (centres undefined) | 0 | 56.2µM | 0 | 0 | ? | 50.1µM
CCOc1ccc(-c2nc(CSCC(=O)N3CCN(c4cccc(OC)c4)CC3)c(C)o2)cc1 | 0 | 56µM | ? | 0 | ? | ?
O=C(COc1ccc(Br)cc1)NCCCNC(=O)c1cnccn1 | 0 | 0 | 0 | 0 | 0 | 0
CCN(C(=O)CN1C(=O)c2ccccc2Sc2ccc(C(=O)OC)cc21)c1cccc(C)c1 | - | 0 | 0 | - | 0 | 0
O=C(CSc1nnc(CNC(=O)c2ccco2)o1)Nc1ccc(Br)cc1 | 0 | 0 | 0 | - | 10µM | ?
C=CCNC(=S)NCc1ccccc1 | 0 | 0 | 0 | 0 | - | 0
CCOc1ccc(/C=C2\SC(=S)N(CCC(=O)O)C2=O)cc1 | 0 | 0 | 0 | 0 | 0 | 0
CCN1CCN(CCn2c(=S)[nH]c3cc4c(cc3c2=O)OCO4)CC1 | 0 | ? | 0 | 0 | 0[12.7 µM] | 0
C=CCn1c(-c2oc3nc(-c4ccccc4)cc(-c4ccccc4)c3c2N)n[nH]c1=S | 0 | ? | ? | 0 | 32µM | 0
BrC(=C\c1ccccc1)/C=N/Nc1ccc2nncn2n1 | 0 | ? | 0 | ? | - | 44.7µM
COc1cc2c(cc1OC)C1O[C@](CCCCN3C(=O)c4ccccc4C3=O)(C2)OC2=C1C(=O)c1ccccc1C2=O | - | - | - | - | - | 0[22.9 µM]
COc1ccccc1N1CCN(C(=O)c2ccc(CN3CCc4ccccc4C3)cc2)CC1 | 0 | ? | 0 | 0 | 0 | 0
Cc1cc(C)c(C#N)c(SCC(=O)Nc2cccc(S(=O)(=O)N3CCCC3)c2)n1 | 0 | 0 | 0 | 0 | 50µM | 0
CC(=O)Nc1ccc2c(c1)OCCO2 | 0 | 0 | 0 | 0 | 0 | 0
c1ccc(CNC2=NCCCC2)cc1 | 0 | ? | ? | 0 | 14µM | ?
COc1ccc(NC(=O)c2ccco2)cc1NC(=O)COc1ccc(Cl)c(C)c1 | - | 0 | 0 | - | 0 | 0
CCNc1nc(NC(N)=S)nc(NC(C)(C)C)n1 | 0 | 0 | ? | 0 | 3.5µM | 0
O=C(O)C1CCC(N2C(=O)C3C4CCC(C4)C3C2=O)CC1 (centres undefined) | 0 | 0 | 0 | 0 | 0 | 0
COc1ccc(C2=Nn3c(nnc3-c3ccccn3)SC2)cc1 | -67 | 40µM | 0 | ? | 0 | 25µM
O=C(c1ccccc1)n1c(=S)nc2ccccn21 | 0 | 0 | 0 | 0 | ? | 0
Cc1ccccc1-c1noc(-c2cccnc2N2CCN(c3ccccc3)CC2)n1 | - | 0 | 0 | - | 0 | ?
COc1ccc(-c2ccc(SCC(=O)c3ccccc3)nn2)cc1OC | 0 | 0 | 0 | 0 | 50.1µM | 0
COc1ccccc1NC(=O)CSc1nn2c(=O)c(C)nnc2s1 | ? | ? | 0 | -81.5 | 0 | 0
Cc1cc2c(s1)c1cnn(Cc3ccc(F)c(F)c3F)c(=O)c1n2C | - | 0 | - | - | - | -

High-throughput results (PubChem BioAssay)
